Source: PubChem
BAZ2B inh: qHTS Assay for Inhibitors of BAZ2B; Bromodomain adjacent to zinc finger domain protein 2B (Homo sapiens), Q9UIF8; AlphaScreen BAZ2B-H3K14Ac peptide displacement; Potency, µM (doses to about 114 µM), without a hit: top-dose activity change, negative = inhibition, usual class: inhibitors; actives 4.4% (n = 360,000); further: potency means the concentration at half of the fitted maximal effect; on the % scale 0 is the no-effect control and ±100 the full control effect; nearly all actives have a fitted effect of over 60% in size
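AlphaScreen displacement: compounds (up to 110uM) incubated 30 min at room temperature with a preformed 50 nM BAZ2B/50 nM biotinylated H3K14Ac peptide complex in PBS pH 7.4 with Tween-20. Donor and acceptor beads at 10 ug/mL final added, 20 min light-protected before reading.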
PI5P4Ka inh: qHTS for Inhibitors of phosphatidylinositol 5-phosphate 4-kinase (PI5P4K) | PI5P4Kalpha enzyme, ADP-Glo luminescence, 60 min; active compounds read low | Phosphatidylinositol 5-phosphate 4-kinase type-2 alpha (Homo sapiens), P48426 | max response, % | actives 1.2% (n = 330,000); active means max response of -50% or lower; inconclusive means between -30% and -50%; inactive means -30% or higher; further: value at the top dose of about 77 µM; on the % scale 0 is the no-effect control and ±100 the full control effect
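Luminescence from ADP-Glo served as readout of PI5P4Kalpha activity in a qHTS format. Reaction: enzyme, substrate, compound, ATP at 5 microM final, 60 min at RT.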
HP1b binding inh: HTS for Inhibitors of HP1-beta Chromodomain Interactions with Methylated Histone Tails; Chromobox protein homolog 1 (Homo sapiens), P83916; AlphaScreen HP1-beta / biotin-H3K9me3 peptide binding; Potency, µM (titrated, usually from 114 µM), inactives show top-dose activity change, negative = inhibition, usual class: inhibitors; actives 0.56% (n = 390,000); further: potency means the concentration at half of the fitted maximal effect; nearly all actives have a fitted effect of over 70% in size
Target sequence (P83916 whole entry, looked up): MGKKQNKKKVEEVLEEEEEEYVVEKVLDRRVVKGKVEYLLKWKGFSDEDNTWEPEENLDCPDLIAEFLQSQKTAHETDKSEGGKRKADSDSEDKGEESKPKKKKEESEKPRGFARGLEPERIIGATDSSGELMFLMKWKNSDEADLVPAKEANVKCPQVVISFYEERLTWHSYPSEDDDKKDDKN
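HP1-beta protein (50 nM final) preincubated 30 min at room temperature with biotinylated H3(1-18)K9me3 peptide (50 nM) in PBS pH 7.4, 0.01% Tween-20, then compound added for 30 min. AlphaScreen streptavidin donor/nickel chelate acceptor beads (10 ug/mL final), 30 min dark, luminescence read.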
PLK1 PBD block: qHTS for Inhibitors of PLK1-PDB (polo-like kinase 1 - polo-box domain): Primary Screen | Serine/threonine-protein kinase PLK1 (Homo sapiens), P53350 | Plk1 PBD binding of FITC phosphopeptide, fluorescence polarization | actives 2.8% (n = 360,000) | AID 720504, 2013 | Potency, µM, inactives show max response, negative = inhibition, most hits filed as inhibitors; further: potency means the concentration at half of the fitted maximal effect; series mostly up to about 57 µM; on the % scale 0 is the no-effect control and ±100 the full control effect; nearly all actives have a fitted effect of over 65% in size
G9a block: qHTS Assay for Inhibitors of Histone Lysine Methyltransferase G9a | Histone-lysine N-methyltransferase EHMT2 (Homo sapiens), Q96KQ7 | G9a H3K9 monomethylation, AlphaScreen, 2 h | Potency, µM (titrated, usually from 102 µM), inactives show top-dose activity, negative = inhibition, hits mostly inhibitors | actives 8.8% (n = 350,000); further: potency means the concentration at half of the fitted maximal effect; on the % scale 0 is the no-effect control and ±100 the full control effect; nearly all actives have a fitted effect of over 75% in size
Target sequence (Q96KQ7 913-1193 limits assumed): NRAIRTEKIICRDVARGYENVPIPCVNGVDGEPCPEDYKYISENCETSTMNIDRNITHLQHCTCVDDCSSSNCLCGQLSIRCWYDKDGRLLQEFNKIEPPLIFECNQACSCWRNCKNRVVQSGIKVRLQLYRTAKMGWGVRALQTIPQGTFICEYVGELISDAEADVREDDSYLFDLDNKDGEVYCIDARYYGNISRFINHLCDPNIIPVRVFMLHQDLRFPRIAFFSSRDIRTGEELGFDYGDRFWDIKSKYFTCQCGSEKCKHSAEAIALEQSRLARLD
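G9a (20 nM) preincubated 15 min RT with compounds, then 500 nM biotinylated H3K9 peptide and 20 uM SAM added; 2 h RT reaction. Monomethyl-H3K9 product detected by AlphaScreen with anti-H3K9me1 antibody, streptavidin donor and anti-rabbit IgG acceptor beads.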
JMJD2A Tudor: qHTS Assay for Inhibitors of JMJD2A-Tudor Domain; Lysine-specific demethylase 4A (Homo sapiens), O75164; Potency, µM (titrated, usually from 114 µM), without a hit: at the highest dose activity change, negative = inhibition, usual class: inhibitors; AlphaScreen JMJD2A-Tudor / H3K4me3 peptide binding; actives 4.4% (n = 390,000); AID 504339, 2011; further: potency means the concentration at half of the fitted maximal effect; on the % scale 0 is the no-effect control and ±100 the full control effect; nearly all actives have a fitted effect of over 50% in size
* = called active by the depositor; u = inconclusive; x = no result given; ! = not active in a repeat; [ ] = dose if it differs, or a comment. Only some compounds are listed: those with a hit (about 12% of all), similar ones and a draw of the others. Unless noted, the call rests on the fitted dose curve; in most records, active means well fitted curve in the direction sought with a large enough effect; inconclusive means small, poorly fitted or top-dose-only effect, or another doubt; inactive means no such curve, though single readings can be large; an effect the other way counts as inactive or inconclusive.

SMILES	BAZ2B inh	PI5P4Ka inh	HP1b binding inh	PLK1 PBD block	G9a block	JMJD2A Tudor
CCCCNC(=O)c1cnc2sc(N3CCCCCC3)nn2c1=O	-1%	x	52%	x	6%[59 µM]	-15%
CC(C)Cn1c(=S)[nH]c2cc(C(=O)O)ccc2c1=O	-36%	-59*	33%	-10%	u	-9%
CCn1c(SCC(=O)OC)nc2sc3c(c2c1=O)CC(C)(C)OC3	-6%	1	10%	-11%	22%[12.7 µM]	-6%
COc1cc(S(=O)(=O)NCc2ccc(F)cc2)ccc1-n1cnnn1	-1%	3	6%	-4%	3%	-9%
O=C(COC(=O)/C=C/c1ccccc1)NC(=O)NCc1ccccc1	10%	-3	37%	-3%	18%[59 µM]	-1%
COc1ccc(-c2cc(C(=O)N3CCN(c4ccccc4OC)CC3)no2)cc1OC	79µM*	-3	2%	-13%	6%[59 µM]	u
NC(N)=Nc1ccc(N=C(N)N)cc1	u	-1	37%	-3%	u	-6%
O=c1c(C(c2ccccc2)c2c(O)nc3n(c2=O)CCCS3)c(O)nc2n1CCCS2	u	-7	45%	u	13%[0.501 µM]	-7%
Cc1cccc(NS(=O)(=O)c2cccc3nonc23)c1	12%	3	28%	-10%	-6%	-15%
O=C(/C=C/c1ccco1)NCc1ccc2c(c1)OCO2	-13%	-17	16%	-25%	20µM*	-10%
O=[N+]([O-])c1ccc(O)c(/C=N/Nc2ccccc2Cl)c1	-26%	14	-3%	27µM*	6.3µM*	-8%[11.4 µM]
COc1ccc(C(=O)N2CCN(c3ccccc3OC)CC2)cc1	-16%	2	39%	-12%	u	-4%
Cn1c(=O)c2c(-c3ccccc3)n(Cc3cccnc3)cc2n(C)c1=O	2%	-3	36%	-15%	10µM*	-18%
COc1ccc(OC)c(NC(=O)C(OC(=O)CNC(=O)c2ccccc2)c2ccccc2)c1 (stereo unspecified)	x	x	x	x	x	-14%
COc1ccc(NC(=O)c2ccco2)cc1NC(=O)c1cc(Cl)ccc1OC	1%	x	20%	x	-2%[59 µM]	-35%
S=C1NC2(CCCC2)Nc2ccccc21	u	1	49%	-7%	11µM*	-13%
COc1ccccc1C(=O)Nc1ccccc1OCc1cc(=O)n2c(C)csc2n1	-2%	x	35%	x	2%[59 µM]	-20%
COc1ccc(CN/C(C)=C(/C#N)C(N)=O)cc1OC	-2%	-7	u	27µM*	-4%	-31%[57.1 µM]
Cn1nnc2c(NCc3ccc(Cl)cc3)ncnc21	1%	x	10%	x	-5%[59 µM]	-15%
CCC(C)C(=O)Nc1nc2ccc(S(C)(=O)=O)cc2s1 (stereo unspecified)	-6%	-2	4%	u	32µM*	-1%[11.4 µM]
Cc1ccc(-n2c(C)n[nH]c2=S)cc1C	1%	-3	16%	-8%	5µM*	8.9µM*
COc1ccc(-c2cc(OC(=O)c3cccc(C)c3)c3c(C)oc(C)c3c(=O)c2)cc1	u	x	26%	x	7.9µM*	u
CCN(CC)S(=O)(=O)c1cccc(NC(=O)COC(=O)/C=C/c2cccs2)c1	10%	-3	3%	-15%	12%	-17%
Cc1c(Cl)cccc1NC(=O)CNC(=O)CCS(=O)(=O)c1ccc(F)cc1	-10%	-21	32%	19µM*	-39%[12.7 µM]	-16%
N[C@@H](Cc1c[nH]c2ccccc12)C(=O)O	50µM*	x	x	x	8.4µM*!	x
SMILES	BAZ2B inh	PI5P4Ka inh	HP1b binding inh	PLK1 PBD block	G9a block	JMJD2A Tudor
O=C(O)[C@@H](c1ccccc1)N1Cc2ccccc2C1=O	20µM*	1	-11%	-15%	40µM*	25µM*
COc1ccc(CNc2nc3c(-c4ccccc4)nnn3c3ccccc23)cc1	-1%	x	44%	x	4%[59 µM]	-13%
CC1CC(C)CN(C(=O)Nc2ccc(Br)cc2)C1 (stereo unspecified)	-4%	0	-4%	30µM*	x	-19%
CN(C)c1ccc(/C=C(\C#N)c2nc(-c3ccc(Cl)c(Cl)c3)cs2)cc1	-3%	x	39%	x	u	-8%
Cc1ccn2c(C(=O)N/N=C\c3cccs3)c(C)nc2c1	6%	x	32%	-7%	u	-18%
CCOC(=O)C1CCN(Cc2nc3ccc([N+](=O)[O-])cc3c(=O)n2-c2ccc(OC)cc2OC)CC1	-38%	5	0%	-13%	32µM*	-28%
Cc1ccc(/C=C(\C#N)C(=O)NCC2CCCO2)o1 (stereo unspecified)	-5%	5	25%	-9%	35%[59 µM]	-18%
COc1cc(OC)cc(C(=O)NNC(=S)NC(=O)c2cccnc2)c1	17%	11	59%	-4%	28µM*	-7%
CC(C)NCC(O)c1cc(O)cc(O)c1 (stereo unspecified)	2%	0	21%	-6%	25µM*!	-1%
c1ccc(Sc2cccc3ccccc23)c(CNC2=NCCN2)c1	u	0	-21%	-1%	16µM*	32µM*
Cc1c(C(=O)NC(=S)NCc2cccnc2)cccc1[N+](=O)[O-]	-6%	6	1%	10%	x	-12%
Cc1c(CN(C)CCc2ccccc2)c(=O)n(-c2ccccc2)n1C	u	x	u	-4%	4µM*	3.5µM*
COc1cccc2cc(C(C)=O)c(=O)oc12	0%	x	35%	-7%	-1%[12.7 µM]	-10%
O=C(NCCCN1CCCCC1)c1ccc2c(c1)ncn2C1CCCC1	-19%	3	43%	-12%	45µM*	-8%
Fc1ccccc1N1CCN(CCCc2ccccc2)CC1	u	-3	u	-6%	35µM*	22µM*
